Bioassay records from PubChem.
Sampled rows, rich in hits. Any-hit rate of the full collection: about 12%.
PLK1 PBD inh – blocks phosphopeptide binding to human PLK1 polo-box domain | Plk1 PBD binding of FITC phosphopeptide, fluorescence polarization | Potency, µM, actives largely listed as inhibitors | 2.8% of 360,000 active; further: series mostly up to about 57 µM; nearly all actives have a fitted effect of over 65% in size
HP1b binding inh – inhibitors of HP1-beta chromodomain binding to methylated histone tails. AlphaScreen HP1-beta / biotin-H3K9me3 peptide binding. P83916. 0.56% of 390,000 active. Potency, µM (series often up to 114 µM), usual class: inhibitors; further: nearly all actives have a fitted effect of over 70% in size
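HP1-beta protein (50 nM final) preincubated 30 min at room temperature with biotinylated H3(1-18)K9me3 peptide (50 nM) in PBS pH 7.4, 0.01% Tween-20, then compound added for 30 min. AlphaScreen streptavidin donor/nickel chelate acceptor beads (10 ug/mL final), 30 min dark, luminescence read.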
BAZ2B block – inhibitors of human BAZ2B bromodomain | AlphaScreen BAZ2B-H3K14Ac peptide displacement | Potency, µM (highest dose often 114 µM), actives largely listed as inhibitors | 4.4% of 360,000 active | AID 504333; further: nearly all actives have a fitted effect of over 60% in size
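BAZ2B 50 nM plus b-H3(5-23)K14Ac 50 nM, PBS pH 7.4/0.01% Tween-20, 30 min RT; compound added (max 110 uM), 30 min RT; streptavidin donor/Ni-chelate acceptor beads 10 ug/mL final, 20 min dark; AlphaScreen read.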
G9a inh – blocks human histone lysine methyltransferase G9a. AID 504332. Potency, µM (series often up to 102 µM), hits mostly inhibitors. Q96KQ7. 8.8% of 350,000 active. G9a H3K9 monomethylation, AlphaScreen, 2 h; further: nearly all actives have a fitted effect of over 75% in size
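AlphaScreen detection with an anti-monomethyl H3K9 antibody quantified product after a 2 h room-temperature reaction containing 500 nM biotinylated H3K9 peptide, 20 µM SAM and 20 nM enzyme, which had been preincubated 15 min with compound.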
Sfp inh – Sfp phosphopantetheinyl transferase inhibition. 3.5% of 310,000 active. Q9F4F7. Potency, µM, actives largely listed as inhibitors. Biochemical Sfp PPTase activity, qHTS;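 further: the enzyme is Sfp with the accession as filed and its product quenches rhodamine fluorescence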
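Fluorescence-quenching assay with 15 nM Sfp, 5 uM rhodamine-CoA and 12.5 uM BHQ-2-labelled ybbR peptide in pH 7.6 Hepes/MgCl2 buffer. Enzyme was pre-incubated with compound for 15 min at room temperature. Rate was taken from the 30-min fluorescence change (525/598 nm).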
JMJD2A Tudor inh – JMJD2A Tudor domain (human) inhibition | AlphaScreen JMJD2A-Tudor / H3K4me3 peptide binding | Potency, µM (highest dose often 114 µM), most hits filed as inhibitors | 4.4% of 390,000 active | AID 504339; further: nearly all actives have a fitted effect of over 50% in size
Target sequence (O75164 whole entry, looked up, the tested form may be a part): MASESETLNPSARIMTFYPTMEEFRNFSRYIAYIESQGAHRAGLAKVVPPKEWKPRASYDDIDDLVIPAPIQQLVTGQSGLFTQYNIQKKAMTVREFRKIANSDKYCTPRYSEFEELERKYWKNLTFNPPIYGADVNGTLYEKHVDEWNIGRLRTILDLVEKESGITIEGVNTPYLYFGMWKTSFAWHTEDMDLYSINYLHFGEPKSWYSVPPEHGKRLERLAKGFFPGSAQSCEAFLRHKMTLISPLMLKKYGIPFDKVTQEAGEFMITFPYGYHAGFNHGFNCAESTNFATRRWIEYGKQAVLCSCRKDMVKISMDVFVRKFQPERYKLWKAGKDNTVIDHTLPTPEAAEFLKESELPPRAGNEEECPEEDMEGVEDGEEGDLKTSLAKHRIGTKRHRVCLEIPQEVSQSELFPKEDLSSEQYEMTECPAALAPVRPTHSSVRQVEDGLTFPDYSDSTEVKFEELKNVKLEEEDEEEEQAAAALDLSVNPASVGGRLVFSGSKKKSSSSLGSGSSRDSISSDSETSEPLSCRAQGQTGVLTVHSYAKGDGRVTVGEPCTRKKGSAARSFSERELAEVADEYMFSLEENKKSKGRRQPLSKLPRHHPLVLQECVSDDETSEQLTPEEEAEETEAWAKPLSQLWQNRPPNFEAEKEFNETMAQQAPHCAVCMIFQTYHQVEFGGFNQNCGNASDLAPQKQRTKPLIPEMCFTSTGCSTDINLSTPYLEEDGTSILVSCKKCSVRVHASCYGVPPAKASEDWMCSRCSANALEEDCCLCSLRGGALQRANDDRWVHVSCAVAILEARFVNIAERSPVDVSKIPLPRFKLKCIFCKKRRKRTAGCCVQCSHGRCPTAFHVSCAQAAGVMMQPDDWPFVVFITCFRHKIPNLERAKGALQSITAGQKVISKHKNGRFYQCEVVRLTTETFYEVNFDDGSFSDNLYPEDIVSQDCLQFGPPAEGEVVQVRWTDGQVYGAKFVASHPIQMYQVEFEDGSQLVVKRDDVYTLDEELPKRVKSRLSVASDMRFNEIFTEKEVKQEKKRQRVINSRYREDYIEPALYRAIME
Numbers stand for hits; - = inactive; ? = inconclusive; . = no result given; ! = repeats disagree; [ ] = remark or other dose. The call rests on the fitted dose curve; in most records, active means well fitted curve in the direction sought with a large enough effect; inconclusive means small, poorly fitted or top-dose-only effect, or another doubt; inactive means no such curve, though single readings can be large; an effect the other way counts as inactive or inconclusive.

SMILES	PLK1 PBD inh	HP1b binding inh	BAZ2B block	G9a inh	Sfp inh	JMJD2A Tudor inh
O=c1cccc2n1CC1CC2CN(Cc2c(Cl)cccc2Cl)C1 (stereo not given)	-	-	56µM	35µM	-	-
COc1ccc(CC(C)NCCc2ccc(OC)c(OC)c2)cc1 (stereo not given)	-	-	-	-	-	-
Cc1ccccc1-c1ccc2c(c1)C1c3c(-c4ccccc4)nnn3-c3ccccc3C(=O)N1CC2 (stereo not given)	-	.	.	.	.	.
CN1C2CCC1/C(=C/c1ccccn1)C(=O)/C2=C\c1ccccn1	26.7µM	-	-	?	?	79.4µM
Nc1ccc(CCN2CCN(c3cccc(C(F)(F)F)c3)CC2)cc1	-	-	.	40µM	-	?
O=C(Oc1ccc(C(=S)N2CCOCC2)cc1)c1ccc([N+](=O)[O-])cc1[N+](=O)[O-]	-	-	-	45µM	-	?
CC(C)(C)c1ccc(C(=O)Nc2ccc3nc(SCC(=O)N4CCCC4)sc3c2)cc1	.	-	-	-	.	-
CN(CCc1ccccc1)Cc1ccccc1[N+](=O)[O-]	-	-	?	?	-	-
O=C(O)Cc1cnc[nH]1	-	-	.	9.5µM!	50µM	7.1µM
Cn1c(N)c(Sc2ccccc2[N+](=O)[O-])c(=O)n(C)c1=O	-	-	-	45µM	-	-
CCOC(=O)[C@]12Cc3cc(Cl)ccc3[C@H]1N(C1CCCCC1)C(=O)c1ccccc12	1.9µM	.	.	.	.	.
ClC1=C(Cl)C(Cl)=C(Cl)C1=C/C=C/c1ccccc1	-	6.3µM	3.5µM	3.2µM	-	5.6µM
Cc1ccc2c(c1)C1CN(C)CCC1N2C(=O)Nc1ccc(Cl)cc1 (stereo not given)	-	-	-	-	-	-
O=C1C(Cl)=C(N2CCOCC2)C(=O)N1c1ccccc1F	-	-	-	35.5µM	-	-
COc1cc2c3cc1Oc1c(OC)c(OC)cc4c1[C@H](Cc1ccc(cc1)Oc1cc(ccc1O)C[C@H]3N(C)CC2)N(C)CC4	-	-	.	.	.	?
CCOC(=O)C1(CCCc2ccccc2)CCN(C2CCCC2)CC1	-	-	?	-	-	-
Ic1ccccc1CN[C@@H]1C2CCN(CC2)[C@@H]1C(c1ccccc1)c1ccccc1	-	?	39.8µM	1.58µM	.	17.8µM
C[C@]12CCC3C(CC[C@H]4C[C@@H](O)CC[C@]34C)C1C/C(=N/O)[C@@H]2O (stereo not given in full)	-	-	.	.	.	-
COc1ccc(CCNCc2ccc(Br)cc2)cc1OC	-	?	50.1µM	-	-	20µM
C[C@H](NC(=O)[C@@H](N)Cc1ccc(O)cc1)C(=O)NCC(=O)N(C)[C@@H](Cc1ccccc1)C(=O)N[C@H](CO)CCS(C)=O (stereo not given in full)	.	.	.	-	-	.
COc1ccccc1NC(=O)N(Cc1ccc2c(c1)OCO2)C1CCN(Cc2ccccc2)CC1	.	-	?	?	.	?
O=[N+]([O-])C(Br)(CO)CO	.	.	.	1.8µM	8.9µM	.
O=C1NC(=O)N(c2ccccc2)C(=O)/C1=C\c1ccc([N+](=O)[O-])o1	.	.	39.8µM	12.6µM	17.8µM	.
CCCCCNc1c(C(=O)OCC)c(=O)[nH]c2ccccc12	27µM	-	-	-	-	56µM
CCN1C(=O)C(=Cc2ccc(C)s2)C(=O)N(CC)C1=S	0.53µM	40µM	45µM	35µM	?	25µM
SMILES	PLK1 PBD inh	HP1b binding inh	BAZ2B block	G9a inh	Sfp inh	JMJD2A Tudor inh
COc1cc(C(=O)NC(=S)N2C[C@H]3C[C@H](C2)c2cccc(=O)n2C3)cc(OC)c1OC	-	-	?	25µM	?	-
C[N+]1(C)CCN(c2ccccc2)CC1	-	-	-	8.4µM!	-	45µM
Cc1cc(C=C2C(=O)NC(=S)NC2=O)c(C)n1-c1ccc2c(c1)OCO2	2.67µM	-	?	11.2µM	44.7µM	?
CC(C)c1ccc2c(c1O)CCC1C3=C(CC[C@]21C)C(=O)OC3 (stereo not given in full)	.	.	.	.	-	.
CCOc1ccc(CN(CCc2ccc3c(c2)OCO3)Cc2ccc(OC)c(Br)c2)cc1	.	?	?	?	.	7.08µM
CN(C)c1ccc(CNC(=O)Cn2c(=O)oc3cc(S(=O)(=O)N4CCCCCC4)ccc32)cc1	.	-	25µM	11µM	.	?
C[C@]12CCC3C(CC[C@H]4C[C@H](O)CC[C@]34C)C1C[C@@H](O)[C@H]2O (stereo not given in full)	-	-	.	.	.	-
COc1cc(CN2CC3CC(C2)c2cccc(=O)n2C3)cc(OC)c1OC (stereo not given)	-	-	79µM	-[12.7 µM]	-	-
CNCCc1ccc(OC)c(OC)c1	-	-	-	?	-	-
CN1CCc2cc(O)cc3c2[C@H]1Cc1ccc(O)c(O)c1-3	-	?	.	1.68µM	.	7.94µM
CN(CC(=O)N[C@H](CO)Cc1ccccc1)C(=O)[C@H](CCS(C)=O)NC(=O)[C@@H](N)Cc1ccc(O)cc1 (stereo not given in full)	.	.	.	-	-	.
CC(=O)[C@@]1(O)CC[C@H]2C3CCC4=CC(=O)CC[C@]4(C)C3CC[C@@]21C (stereo not given in full)	.	.	.	-[12.7 µM]	.	.
CN(C)c1ccc(P(=O)(OC2CCCCC2)C(Nc2ccccc2)c2cccnc2)cc1 (stereo not given)	-	-	40µM	.	-	-
CN1[C@@H]2CC[C@H]1CC(OC1c3ccccc3CCc3ccccc31)C2 (stereo not given in full)	-	-	-	-[5.15 µM]	-	79µM
COc1cc(OC)c(OC)cc1CNCCc1ccc(OC)c(OC)c1	-	?	?	?	-	3.16µM
CCOC(=O)[C@]12Cc3cc(Cl)ccc3[C@H]1N(C)C(=O)c1ccccc12	-	.	.	.	.	.
N#CSCC(=O)N1c2ccccc2CCc2ccccc21	10.6µM	-	-	?	-	-
Cc1ccc(-c2nn(Cc3ccccc3)cc2C=O)cc1	-	-	-	-	-	-
CC[C@H]1CN2CCc3cc(OC)c(OC)cc3[C@H]2C[C@@H]1C[C@@H]1NCCc2cc(OC)c(OC)cc21	.	.	.	-	-	.
CCCCCc1nc2c(c(=O)c3ccccc3n2C)c(=O)n1C1CCCCCC1	-	-	-	-	39.8µM	-
CCN(CC)C(=O)Cn1cc(C=C2C(=O)N(C)C(=O)N(C)C2=O)c2ccccc21	30µM	-	-	-[2.33 µM]	-	-
CC(C)(Cl)[N+](=O)[O-]	-	-	-	-[0.501 µM]	.	-
O=C(N=Nc1c(O)[nH]c(=O)[nH]c1=O)C1COc2ccccc2O1 (stereo not given)	-	-	-	44.7µM	?	-
N#CCCn1cc(C(=O)O)c(-c2cccc([N+](=O)[O-])c2)n1	-	-	-	-	-	-
CCCCn1nnnc1C(CC)N1CCC2(CC1)C(=O)NCN2c1ccccc1 (stereo not given)	-	.	.	.	.	.
CN1C(=O)C(=Cc2ccc(N(C)C)c([N+](=O)[O-])c2)C(=O)N(C)C1=O	.	.	-	-	56µM	.
C=C(C)[C@]12C[C@@H](C)[C@@]34OC(Cc5ccccc5)(O[C@@H]1[C@@H]3C=C(COC(=O)Cc1cc(I)c(O)c(OC)c1)C[C@]1(O)C(=O)C(C)=C[C@@H]41)O2	.	.	.	-	-	.
Cc1cccc(C)c1-n1nnnc1C(C1CC1)N1CCC2(CC1)C(=O)NCN2c1ccccc1 (stereo not given)	-	.	.	.	.	.
